# The list is not random: actives were taken first. Their share in the collection is about 2.2%.
# Ba/F3 V617F tox: lowers viability of Ba/F3 cells expressing EpoR and JAK2V617F; ATP luminescence; inhibition, % at 5.6 µM; hit rate 1.1% among 220,000;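 active = inhibition above the campaign mean plus 3 SD over all tested compounds, cut at about 24% in these data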;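 also: cytokine-independent growth of Ba/F3 cells driven by EpoR plus mutant JAK2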
# APP 5UTR inh: APP translation inhibition | SH-SY5Y APP 5'UTR-luciferase reporter, luminescence | inhibition, % at 2 µM | hit rate 0.82% among 190,000;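 active = inhibition above a set limit, derived from the sample mean plus 3 SD, cut at about 45% in these data; inconclusive = one replicate passes the limit while the other fails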
# IEC-6 cytotox: IEC-6 cytotoxicity, counter-screen for KLF5 inhibitors | luminescence viability | AID 1825 | hit rate 0.78% among 290,000 | inhibition, % at 5 µM
# KLF5 inh: inhibitors of KLF5 expression | DLD-1 KLF5 promoter-luciferase reporter, luminescence | inhibition, % at 5 µM | hit rate 0.23% among 290,000;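 active = inhibition above a per-plate limit of that plate's mean compound inhibition plus 3 SD, cut at about 60% in these data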;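 also: higher means less KLF5 promoter-driven luciferase light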
# BaF3 parental: reduces parental Ba/F3 cell viability, JAK2V617F counter-screen; inhibition, % at 5.6 µM; CellTiter-Glo ATP luminescence; AID 1486; hit rate 1.1% among 220,000;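 active = inhibition above a per-campaign cutoff, the mean inhibition of all tested compounds plus 3 SD, cut at about 27% in these data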
# aSyn UTR inh: MLPCN primary screen, SNCA 5' untranslated region. alpha-synuclein 5'UTR reporter, inhibitor activity. hit rate 0.82% among 300,000. inhibition, % (tested at 7.5 µM); in the data active = inhibition above about 60%; inconclusive = no clear call, values can overlap the other calls;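 also: H4 neuroglioblastoma cells stably carrying SNCA 5'UTR luciferase fusion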
# IEC-6 cytotox cf: confirmation of cytotoxic compounds in rat IEC-6 intestinal epithelial cells. inhibition, % at 5 µM. AID 1907. IEC-6 rat intestinal epithelial viability, luminescence. shares compounds with IEC-6 cytotox. hit rate 63% among 1,900
# A number is an active result; i = inactive; ? = inconclusive; nt = no result given. Rule as the data show it, unless noted: active = inhibition above about 22%; inactive = the rest.
SMILES,Ba/F3 V617F tox,APP 5UTR inh,IEC-6 cytotox,KLF5 inh,BaF3 parental,aSyn UTR inh,IEC-6 cytotox cf
Cc1nc([N+](=O)[O-])c(Br)n1CC(=O)c1cccc([N+](=O)[O-])c1,i,i,i,i,i,i,nt
COc1ccc(Cl)cc1NC(=O)CN(C)CC(=O)Nc1cc(OC)c(OC)c(OC)c1,nt,nt,40,i,nt,i,33
Cc1cc(C)cc(NS(=O)(=O)c2ccc3c(c2)c(=O)n(C)c(=O)n3C)c1,49,i,35,i,67,?,33
COc1ccccc1-n1cnc2cc(NCc3ccco3)ccc21,74,94,80,i,78,?,56
Clc1ccc(OCCN2CCN(c3ncnc4sccc34)CC2)cc1,66,i,26,i,73,i,i
Cc1ccc(/C=C/c2ccc(N(C)C)cc2)[n+](C)c1,nt,nt,32,i,nt,i,26
Cc1ccc(OCC(=O)NNC(=O)Cn2nnc(-c3ccccc3)n2)cc1,i,i,i,i,i,i,nt
Cc1ccc(NC(=O)COC(=O)CCC(=O)c2ccc(C(C)(C)C)cc2)c([N+](=O)[O-])c1,i,i,i,i,i,i,nt
CC1(C(=O)O)CCC(C(=O)Nc2ccc3ccccc3c2)C1(C)C (configuration not stated),i,i,i,i,i,i,nt
COc1cccc(N2C(N)=NC(N)=NC2(C)C)c1,95,i,54,i,93,96,42
COc1ccccc1-n1cnc2cc(NCc3ccccc3O)ccc21,i,nt,i,i,i,i,nt
COc1cc(/C=N/NC(=O)C(Cc2c[nH]c3ccccc23)NC(=O)OCC(C)C)cc([N+](=O)[O-])c1O (configuration not stated),i,i,i,i,i,i,nt
COc1ccccc1CNS(=O)(=O)c1ccc(-c2cnc(C3CC3)o2)cc1,nt,nt,69,i,nt,i,54
COc1ccc(C2=Nn3c(nnc3-c3ccccc3OC)SC2)cc1OC,93.4,95.8,91.8,i,88.7,107.0,72.2
Cc1cc([N+](=O)[O-])nn1CC(=O)Nc1ccc(Cl)cn1,i,i,i,i,i,i,nt
COc1cccc(N2CCN(C(=O)c3ccc(CS(=O)c4ccc(Cl)cc4)o3)CC2)c1 (configuration not stated),nt,nt,81,i,nt,107,57
FC(F)Oc1ccc(NC(=S)NCC2COc3ccccc3O2)cc1 (configuration not stated),i,i,i,i,i,i,nt
CN(CC1CCCO1)S(=O)(=O)c1ccc(C(=O)Nc2nnc(-c3ccccc3)o2)cc1 (configuration not stated),nt,nt,27,i,nt,i,i
Cc1cccc(Nc2nc(NCc3ccco3)nc(N3CCOCC3)n2)c1,i,i,31,i,i,i,i
O=C(c1ccc(NC2=NC3CS(=O)(=O)CC3S2)cc1)N1CCN(Cc2ccccc2)CC1 (configuration not stated),i,i,i,i,i,i,nt
COc1ccc(C(=O)Nc2c(F)c(F)c(F)c(F)c2F)c(OC)c1,i,i,i,i,i,i,nt
COC(=O)C1(C)NC(c2ccccc2F)C2C(=O)N(c3ccccc3)C(=O)C21 (configuration not stated),nt,nt,i,i,nt,i,nt
O=C(/C=C/c1ccc(F)cc1)NC(=S)Nc1ccccc1,nt,nt,i,i,nt,i,nt
COc1ccc(-c2csc(-c3ccc(O)cc3)n2)cc1,64,nt,50,i,47,i,44
Cc1ccn2c(C(=O)CSc3ccccc3Cl)c(C)nc2c1,i,i,40,i,i,i,38
SMILES,Ba/F3 V617F tox,APP 5UTR inh,IEC-6 cytotox,KLF5 inh,BaF3 parental,aSyn UTR inh,IEC-6 cytotox cf
CCCCCCOc1ccc(C(=O)NCCCn2ccnc2)cc1,i,i,i,i,i,i,nt
O=Cc1ccc(Sc2nnc(-c3ccccc3)o2)c([N+](=O)[O-])c1,i,i,i,i,i,i,nt
O=c1[nH]c(=O)n([C@H]2C[C@H](O)[C@@H](CO)O2)cc1C(F)(F)F,96,59,85,i,88,77,80
O=C(NC(=S)Nc1ccc(Cl)c(C(=O)O)c1)c1ccco1,nt,nt,i,i,nt,i,nt
O=C(Nc1nc2ccccc2[nH]1)c1ccccc1OC(F)F,nt,nt,i,i,nt,i,nt
Cn1nc([N+](=O)[O-])nc1Sc1nnc(-c2ccccc2)o1,92,95,68,i,76,92,68
COc1cccc(C2NC(=S)NC(C)=C2C(=O)c2ccccc2)c1OC (configuration not stated),84,78,68,i,78,i,50
C=CCn1c(SCC(=O)Nc2cccc3ccccc23)nc(O)c(CC)c1=O,i,i,i,i,i,i,nt
O=C(CCNC(=O)c1ccco1)Nc1ccc(SC(F)F)cc1,i,i,i,i,i,i,nt

# High-throughput results: PubChem BioAssay, several laboratories
